In the supplement of paper PMC12632987:

T1: USP38, Q8NB14
T1 chain: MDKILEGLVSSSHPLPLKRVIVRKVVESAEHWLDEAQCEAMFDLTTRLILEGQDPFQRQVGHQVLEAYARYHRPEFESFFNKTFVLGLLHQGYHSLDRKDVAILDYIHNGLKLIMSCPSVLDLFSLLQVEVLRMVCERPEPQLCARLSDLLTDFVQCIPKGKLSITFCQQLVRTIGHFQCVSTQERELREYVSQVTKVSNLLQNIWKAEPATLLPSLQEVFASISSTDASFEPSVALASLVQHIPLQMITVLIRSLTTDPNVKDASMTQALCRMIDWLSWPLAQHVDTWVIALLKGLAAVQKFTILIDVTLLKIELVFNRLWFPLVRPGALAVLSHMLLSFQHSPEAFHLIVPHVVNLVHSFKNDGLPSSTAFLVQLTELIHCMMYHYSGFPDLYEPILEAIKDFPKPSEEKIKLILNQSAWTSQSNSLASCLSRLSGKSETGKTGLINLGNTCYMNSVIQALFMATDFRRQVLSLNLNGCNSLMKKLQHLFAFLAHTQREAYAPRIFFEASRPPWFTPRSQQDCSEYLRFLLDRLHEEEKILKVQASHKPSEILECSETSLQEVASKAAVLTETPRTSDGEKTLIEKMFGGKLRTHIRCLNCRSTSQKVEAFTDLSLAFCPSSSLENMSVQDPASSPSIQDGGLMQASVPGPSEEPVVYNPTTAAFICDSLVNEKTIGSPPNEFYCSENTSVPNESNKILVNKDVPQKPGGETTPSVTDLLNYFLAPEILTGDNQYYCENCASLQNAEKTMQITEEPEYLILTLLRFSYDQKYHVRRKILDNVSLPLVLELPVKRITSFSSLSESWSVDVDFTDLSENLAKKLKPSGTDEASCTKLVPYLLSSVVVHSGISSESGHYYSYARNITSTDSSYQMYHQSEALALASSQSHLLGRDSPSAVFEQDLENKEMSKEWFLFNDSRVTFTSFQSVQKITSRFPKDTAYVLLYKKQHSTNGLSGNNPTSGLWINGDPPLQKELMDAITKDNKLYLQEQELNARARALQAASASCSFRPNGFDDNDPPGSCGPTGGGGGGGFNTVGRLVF


Biological target: T1, USP38, Q8NB14
Test: median log2 fold change of GCK-ALFA target abundance (FLAG IP / Myc IP barcode read proportion) (log2 ratio); each designed protein is fused to an ALFA-tag nanobody in HEK293 cells to bring the named protein to FLAG-tagged glucokinase (GCK); Myc marks an untargeted standard; higher = target protein stabilised (more abundant)
Settings: target protein: 3xFLAG-MCP-GCK-ALFA reporter; HEK293 landing pad (RPLP)
Summary of the method: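 Sequencing of reverse-transcribed, amplified circular RNA barcodes from anti-FLAG and anti-Myc immunoprecipitates provided the readout for an ALFA-nanobody-fused binder library recombined into HEK293 landing-pad cells. Those cells were induced with 2 μg mL^−1 doxycycline, transfected with a plasmid expressing a FLAG-tagged target and a Myc-tagged standard, and lysed after 48 h. Target abundance is the per-binder median log2 ratio of FLAG to Myc barcode read proportions. Only barcodes at a proportion of ≥10^−7 in both replicates and binders with ≥3 barcodes per replicate were kept, with a 10^−6 pseudocount added before the two replicates were pooled.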

Binder	median log2 fold change
usp_38_diff_out_4_126_548 (protein) SREEEFEKLKEEANKKMKEAKELLEKAKKLLDKDKEEALKYLDEAAEKLGEASKLLRKMREVAKGDEELRKEYKELLEKLNELVDEYTKVATEIYLALAE	0.358
usp_38_diff_out_4_12_553 (protein) AAEERQKALEKALAEMQKLHEETVKKLKELLEELKKTKKEEILKEAEKLANDALTKLAELTTKALELAETPEEQQAILDLYAQQVTEIVTLMQEAKEAMK	0.201
usp_38_diff_out_4_12_552 (protein) AEEERRKELEELLREMEELTEETVARMKELLKELKETKDEEVYEELLKLAEEALTRLAELTTRALELAETDEELEEILRRYSEAVDEIVALMQEARKAMK	-0.539
usp_38_diff_out_4_12_555 (protein) SAEEEKEKLEKLKEELKKKSEELKELADKLLAEVKEKKDRATYKKAEEELNKKLTELAELTLETLEATDDDEELEEILKLTDETFTYVSEKAAEMREIMK	0.0256
usp_38_diff_out_4_126_543 (protein) DREKAFDELAKEAEALMKEAKEYLEKAKEAMDKDPEKAKEYLDKAYEALGKLSKALREMRRIARDDPELRKRYKELLKKANELVSEFTKVAEELLLKLSE	-0.661
usp_38_diff_out_3_65_539 (protein) KVEELLERAQEHLEKAEELVEGLRERTATDPTLTIDEVVAMLDEAADHLVAAAQDIEEAKKLDPDEEQQERLEELQERLDRLIDEYERAGREAFLAVGER	-0.504
usp_38_diff_out_4_126_547 (protein) GREKEFEKLKKEAEELLKKAKELLEKAKEALDKDPKKAQEYLDKALEYLGKLAKLLREMRRVAEGDPELQKEVKELQKKADELVDEYTKAAEEIYLALAE	0.575
usp_38_diff_out_4_12_561 (protein) SEEERKKIAEEALEEMEKKSKEVKEKAKKAKEEAIKTKDLAAFNKKMNELIKELTDLTLEKLEKLAEIGDDETIEEILRIAGETFKELSKLAKEVKEAAK	-0.892
usp_38_diff_out_3_65_542 (protein) KVEELLKKAEEKLKEAREKIRELRERVETDPELTEEEIVEMLDEAADLLVEAGEYIREAKKLNPDEEAKKKIKELEKELEELIDEYVEAGERAFLAYGER	0.499
usp_38_diff_out_4_12_559 (protein) AEEEHKEALEKAKEELKKLSEETIKLAKELLEKVKKEKSRATLKEANEKLNKKITELAEATLKALELAETDEELQEILDLWDKTSTEISRLAKEMREILK	-0.371
usp_38_diff_out_4_12_558 (protein) SEEERKKKREEALKELKKLSEDAKATADKLLAEVKKKKDKATLKAANATLNDLLTKLAEKTLEALELAENDEELEEILKIYDDTATYITTKAAEMKAVLK	0.037
usp_38_diff_out_3_65_537 (protein) EVEELLEEAERRLEEARELIEALRREVESDPSLTIDEVNARLDEAVDLLVEAGEAIRRARRLDPDPEQRERLEELERRLDEVLRLYRETAEFAFLTVAER	-0.264
usp_38_diff_out_4_12_551 (protein) SAEERRRKREEALERLRRLAEEATREAERLKKEVEEKKDEATLEEALKRANELITELSEATLEALELAENLEEVEEVLRLAEPAFDALAELRVKIEEARK	-0.341
usp_38_diff_out_4_12_556 (protein) SPEEEEEARERALRELEERSRRLREEAERLLARVKETRDEATYKEANERLNKGLTELAELTLRTLELTDDDEELERILRLTDETFRYVSEKAAEMRELMK	-0.146
usp_38_diff_out_4_126_546 (protein) SRKEEFEKLKKEAEEKMKEAKKLLAEALAALDKDPEKALALLDKAWDALGEAAALLREMRRIAADDPELRKEVKKLEEELDELIDEFTEAATRIYLKIAE	-0.11
usp_38_diff_out_3_65_536 (protein) EVEKLLEEAKKYLEEARKIVEELRREVEEDPTITIDEVNEKLDEAADKIVAAGQKIREAKKLNPDEEQKKQLEELEKELDEVLELYRETAEYAFLKVAER	-0.223

Binder	median log2 fold change
usp_38_diff_out_4_12_560 (protein) AEEEHKKKLEEAKKELEKLSEELKELADKKLEEVKEKKDKATLKEAEKEINEKITELAEKTLKALELAETDEDLQKILDLYDDTATYVSEKAAEMREILK	-0.0183
usp_38_diff_out_3_65_535 (protein) KIEELLKEAEKYLEEAEKLVEELRRRVESDPTLTIDELNARLDEAADLIVKAGQKIREAKKLNPDEEQKKKLKELEKRLDEVLKKYREAAEEGFLRVAER	-0.384
usp_38_diff_out_3_65_532 (protein) KVEELLKKAEEKLEEAEKKIKELEKRVKEDPNITEEEVNEMLDEAADLIVEAGKYIREAKKLNPDEEQQERIKELEERLDEVIDLYVKAGEAGFLAVGER	-0.0854
usp_38_diff_out_3_65_533 (protein) KVEELLKKAEEKLKEAEKKIRELEERVETDPSLTEEEVNAMLDEAADLIVEAGKYIREAKKLNPDEEQKKRIEELEKRLDEVIDLYVEAGERAFLAVGER	0.0706
usp_38_diff_out_4_12_554 (protein) SAEERRRRFEEALREMERLHRETIEKLEELKEELKKTKDEKVLEEAEKLANEALSRLAELTTRALEEAENDEEVQEILDLYSRHVDEIVTLMNEMKKIMK	0.0829
usp_38_diff_out_4_126_544 (protein) SREAEFAALRAEAEAALAEAERLLAEARAELDKDPEKALELLDRAWDALGRAAALLREMRRIAADDPALRAELAALRARLDALIDEFTAAATEIYEKIAE	-0.215
usp_38_diff_out_4_126_550 (protein) SMKEELEKKLEEAKKLAEEALKAAARLVELAATDPSKVAEARAELDALIAAFTKAANEALKLARKDGKYKEEVTKEIDKLTDEVVEAEGKAVEAVAEALA	0.0827
usp_38_diff_out_4_12_562 (protein) SMEEKEKKVKEALEEMKKLSEEAKEKAKKAAEEAKKTGNLAEFNKKMNELINKLTEKTLEVLEKLAELGDEESIEEVLKITSETFTYISQLAAEVKKAAA	-0.588
usp_38_diff_out_4_99_564 (protein) MKEEMVKKVKELKKEAEELLKKAKEAFKLSHEERKKVAEELSKELDELAKELGKIYFEARDTGDKELIKAVNKEADEFVKAYNEAAKELNLLRHEVLEEE	-0.19
usp_38_diff_out_3_65_538 (protein) EVQKLLEEAQKLLDEATKIIDELKERVESDPTLTIDEVNEMLDKAADKIVAAGEKINEAKKLNPDEEQKKQIEELEKRLDEVIEKYREAAEYAFLRVAER	-0.281
usp_38_diff_out_4_12_557 (protein) AEEEREREFKRKREELKRLSEETKERADKLLEEVKKKKDKATLKEATKKLNEDLTKLAELTLETLELAETDEEVQEILDLFDDTATYVSEKAAEMKEILK	-0.616
usp_38_diff_out_3_65_541 (protein) EIEKLLKEAKKYLEEAKKIIEELRERTRTDPTLTIEEVNEMLDKAADLLVKAGEYIEKAKKLNPDEKQKKEIEKLKKELEELLDEYVEAGEEAYLAVGER	-0.0269
usp_38_diff_out_3_65_540 (protein) EVQELLERAERHLEEAEEIIEELERRTETDPTLTIDEVVEMLDEAADHLVAASEDIKEAKKLNPDEEQKKRIEELEKRLDELIDRYVEAGERAFLAVGER	0.111
usp_38_diff_out_3_65_534 (protein) EVEELLKEAQKKLKEARAIIEALRERVESDPTITIDEVNARLDEAADKIVEAGQYIREAKKLNPDEEQKKKIEELEKELDEVLDEYRETAEFAFLRVAER	-0.0616
usp_38_diff_out_4_126_545 (protein) SREEEFKKLEKEAEKKIEEAKKLLEEALKELDKDPEKALELLDKAWDALGEAAKLLREMRRVAADDEELRKRYKELEEKLDKLIDEFTKAATYIFEKIAE	-0.694
usp_38_diff_out_4_126_549 (protein) DREKQAEELEKKLEEALKKAKEYLKKAKELLDKDKEETLKALDKSWEALGKASELLRELRRIAIDDPELRERYKKLLEEANKLVDEFTKAAEEIYLKLSE	-1.05
